For assay [1], the target named is Albumin (Bos taurus) (UniProt P02769). Put plainly: compounds binding labelled BSA control protein – biochemical, small-molecule microarray, Alexa647 label, 635/667 nm fluorescence, artefact control for SMM control protein annotation, profiling panel (AID 1118).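 Note: score merges 667 nm emission intensity and signal-to-noise per printed compound spot.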 The note with it: BSA-A647 binding, fluorescence 635 nm, higher = more signal.
Assay [2] in a line: probe aXIP binding to arrayed compounds – biochemical, NeuroSMM set, 635/667 nm fluorescence, primary screen (AID 1119).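 Note: probe is the protein aXip251-270 applied at 1 µg/mL to compound-printed slides; binding of probe to printed compounds measured as 667 nm fluorescence plus signal to noise.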 The note with it: small-molecule microarray, higher = more signal, called active from +8 up or from −8 down.
A short description of assay [3]: probe aNOTCH3 binding on compound microarray – biochemical, small-molecule microarray, 635/667 nm fluorescence, primary screen (AID 1120).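 Note: probe is a biotin-tagged antibody raised against NOTCH3 rather than NOTCH3 protein; score merges spot fluorescence near 667 nm with spot signal to noise.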 As to conditions: higher = more signal.
Assay [4] is described as follows: probe aNOTCH2 binding on compound microarray – biochemical, small-molecule microarray, 635/667 nm fluorescence, primary screen (AID 1121).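 Note: score merges feature fluorescence read at 667 nm with its signal to noise.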 As to conditions: higher = more signal.
Assay [5] has as its target Carbonic anhydrase 2 (Homo sapiens) (UniProt P00918). Put plainly: compounds binding carbonic anhydrase 2 – biochemical, small-molecule microarray, Alexa647-labelled CAII, profiling panel (AID 1122). As to conditions: CAII-A647 binding fluorescence, higher = more signal.
Assay [6] is described as follows: COS7 lysate on small-molecule microarray, probe aHis, 635 nm (AID 1123).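 Note: z-score combines 667nm fluorescence intensity with signal-to-noise per printed compound spot.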 The note with it: COS7 cell lysate, fluorescence, higher = more signal.
Assay [7] is described as follows: probe aLAP1 signal on lysate-treated microarray – cell lysate, small-molecule microarray, COS7 lysate, primary screen (AID 1124).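 Note: lysate comes from COS7 cells expressing LAP1 and is applied at 0.3 µg/mL; score merges spot fluorescence near 667 nm with signal-to-noise over triplicate slides.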 The note with it: probe aLAP1, fluorescence, higher = more signal.
For assay [8], the system named is Sam68 (KHDRBS1). Nature of the assay: compounds binding KHDRBS1 protein – biochemical, small-molecule microarray, 635 nm fluorescence, primary screen (AID 1125).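 Note: score merges 667 nm channel intensity with signal to noise over triplicate slides.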 As to conditions: higher = more signal.
The test system of assay [9] is Chordin-like protein 2 (CHRDL2). Put plainly: compounds binding chordin-like 2 – biochemical, small-molecule microarray, 635 nm fluorescence, primary screen (AID 1126).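 Note: printed compound slides probed with Chrdl2 protein at 4 µg/mL for 1 h at 4 C; score merges 667 nm emission intensity with signal to noise over three replicate slides.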 The note with it: fluorescence 635 nm, higher = more signal.
Assay [10] deals with Concanavalin-A (Canavalia ensiformis) (UniProt P02866). Put plainly: compounds binding concanavalin A lectin – biochemical, small-molecule microarray, Alexa647 label, 635 nm, artefact control for SMM control protein annotation, primary screen (AID 1127).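 Note: z combines 667 nm emission intensity with signal-to-noise across three replicate slides.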 As to conditions: ConA-A647 binding fluorescence, higher = more signal.
A short description of assay [11]: compounds binding Alexa647 anti-His antibody – biochemical, small-molecule microarray, 635 nm fluorescence, artefact control for SMM control protein annotation, primary screen (AID 1128).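 Note: score merges feature fluorescence with signal-to-noise for each printed compound spot.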 The note with it: higher = more signal.
The subject of assay [12] is Human papillomavirus type 1a E7 protein (residues 1-88). Put plainly: HPV1a E7 small-molecule binders, primary screen, biochemical, small-molecule microarray, residues 1-88, 635 nm (AID 1129). As to conditions: small-molecule microarray binding, fluorescence 635 nm; higher = more signal.
The target of assay [13] is Focal adhesion kinase 1 (Homo sapiens) (UniProt Q05397). Nature of the assay: PTK2 protein binding on printed compound slides – biochemical, small-molecule microarray, 635/667 nm fluorescence, BSA, DTT, primary screen (AID 1130).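 Note: composite of spot emission at 667 nm and signal to noise over triplicate slides.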 The note with it: 635 nm fluorescence, higher = more signal.
Assay [14] deals with Fibrinogen (Alexa647-labelled). Nature of the assay: Alexa647-fibrinogen binding to printed small molecules – biochemical, small-molecule microarray, 635/667 nm fluorescence, artefact control for SMM control-protein annotation, profiling panel (AID 1131).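 Note: z-score merges 667 nm fluorescence with per-spot signal-to-noise over triplicate slides.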 The note with it: fibrinogen-A647 binding fluorescence, higher = more signal.
For assay [15], the target named is Follistatin (Homo sapiens) (UniProt P19883). Nature of the assay: FST protein binding to printed compounds – biochemical, small-molecule microarray, 635/667 nm fluorescence, primary screen (AID 1132). The note with it: 635 nm fluorescence, higher = more signal.
The target in assay [16] is Fibroblast growth factor 2 (Homo sapiens) (UniProt P09038). Nature of the assay: basic fibroblast growth factor binding to printed compounds – biochemical, small-molecule microarray, 635/667 nm fluorescence, primary screen (AID 1133). As to conditions: FGF2, fluorescence 635/667, higher = more signal.
Assay [17] is described as follows: JC-1 mitochondrial potential readout, lung cancer cells – cell-based, A549, JC-1 fluorescence, basal, 24 h, 100 nL, profiling panel (AID 1138).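 Note: A549 lung adenocarcinoma cells under basal conditions with no added stimulus; test concentration not given here.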 The note with it: higher = more signal.
Assay [18] relates to Lefty1. Nature of the assay: Lefty1 protein binding to printed compounds – biochemical, small-molecule microarray, 635/667 nm fluorescence, primary screen (AID 1139). As to conditions: fluorescence 635/667, higher = more signal.
For assay [19], the system named is wheat germ agglutinin (Triticum aestivum), Alexa647-labelled. Put plainly: Alexa647-WGA lectin binding to printed small molecules – biochemical, small-molecule microarray, 635/667 nm fluorescence, artefact control for SMM control-protein annotation, profiling panel (AID 1140).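 Note: score merges 667 nm feature emission with signal to noise over triplicate slides.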 As to conditions: WGA-A647 binding, 635 nm fluorescence, higher = more signal.
The target in assay [20] is Luciferin 4-monooxygenase (Photinus pyralis) (UniProt P08659). Put plainly: inhibition of purified Photinus pyralis luciferase – biochemical, luminescence, purified enzyme, 2006 set, primary screen (AID 1141).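 Note: cell-free assay with purified firefly luciferase at 100 ng per well in PBS; test concentration not given here.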 As to conditions: purified firefly luciferase, SteadyGlo luminescence, 30 min; higher = more signal, called active from +8 up or from −8 down.

The structures appear in SMILES notation. Active and inactive are the calls of the source.

Follistatin (Homo sapiens), sequence (P19883 whole entry, looked up): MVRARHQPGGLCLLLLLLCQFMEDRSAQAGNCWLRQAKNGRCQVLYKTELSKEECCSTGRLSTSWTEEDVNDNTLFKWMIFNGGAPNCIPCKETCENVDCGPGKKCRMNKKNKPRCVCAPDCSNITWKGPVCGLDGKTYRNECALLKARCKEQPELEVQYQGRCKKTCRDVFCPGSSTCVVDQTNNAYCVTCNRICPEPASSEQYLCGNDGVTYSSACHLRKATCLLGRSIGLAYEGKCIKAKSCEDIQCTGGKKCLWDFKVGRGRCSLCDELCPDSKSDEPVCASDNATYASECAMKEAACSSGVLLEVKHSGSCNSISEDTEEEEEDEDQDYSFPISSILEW
Fibroblast growth factor 2 (Homo sapiens), sequence (P09038 whole entry, looked up): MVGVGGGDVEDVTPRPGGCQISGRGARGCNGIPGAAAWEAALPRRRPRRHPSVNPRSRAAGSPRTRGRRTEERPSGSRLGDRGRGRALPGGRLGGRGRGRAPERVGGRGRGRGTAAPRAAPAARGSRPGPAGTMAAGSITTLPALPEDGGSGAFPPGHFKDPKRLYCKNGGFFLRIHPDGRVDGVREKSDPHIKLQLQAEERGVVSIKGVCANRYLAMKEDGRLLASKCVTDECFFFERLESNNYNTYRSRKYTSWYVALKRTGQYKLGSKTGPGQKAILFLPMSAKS
Concanavalin-A (Canavalia ensiformis), sequence (P02866 whole entry, looked up): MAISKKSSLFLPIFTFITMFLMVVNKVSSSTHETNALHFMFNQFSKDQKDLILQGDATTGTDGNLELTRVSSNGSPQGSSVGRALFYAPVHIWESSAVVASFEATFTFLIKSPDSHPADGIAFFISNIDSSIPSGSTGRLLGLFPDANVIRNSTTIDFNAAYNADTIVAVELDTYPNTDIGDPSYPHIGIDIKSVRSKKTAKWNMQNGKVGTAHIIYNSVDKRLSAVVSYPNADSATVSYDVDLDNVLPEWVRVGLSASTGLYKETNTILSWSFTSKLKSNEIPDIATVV
Albumin (Bos taurus), sequence (P02769 whole entry, looked up): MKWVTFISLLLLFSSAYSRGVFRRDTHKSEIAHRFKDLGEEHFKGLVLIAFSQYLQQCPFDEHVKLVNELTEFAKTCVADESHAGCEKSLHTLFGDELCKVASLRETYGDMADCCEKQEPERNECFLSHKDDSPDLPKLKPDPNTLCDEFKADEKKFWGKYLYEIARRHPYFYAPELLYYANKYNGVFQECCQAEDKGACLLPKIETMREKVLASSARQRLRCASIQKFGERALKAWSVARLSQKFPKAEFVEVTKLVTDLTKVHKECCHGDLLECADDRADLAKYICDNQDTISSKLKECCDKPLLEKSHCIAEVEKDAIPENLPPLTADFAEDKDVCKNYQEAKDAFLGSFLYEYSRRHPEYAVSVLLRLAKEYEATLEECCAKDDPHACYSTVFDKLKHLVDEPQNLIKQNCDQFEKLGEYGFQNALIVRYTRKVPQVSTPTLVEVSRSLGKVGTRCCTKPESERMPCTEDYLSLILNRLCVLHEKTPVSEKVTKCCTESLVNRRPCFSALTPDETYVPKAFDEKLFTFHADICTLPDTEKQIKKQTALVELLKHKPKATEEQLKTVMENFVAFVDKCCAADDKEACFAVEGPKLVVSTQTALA
Luciferin 4-monooxygenase (Photinus pyralis), sequence (P08659 whole entry, looked up): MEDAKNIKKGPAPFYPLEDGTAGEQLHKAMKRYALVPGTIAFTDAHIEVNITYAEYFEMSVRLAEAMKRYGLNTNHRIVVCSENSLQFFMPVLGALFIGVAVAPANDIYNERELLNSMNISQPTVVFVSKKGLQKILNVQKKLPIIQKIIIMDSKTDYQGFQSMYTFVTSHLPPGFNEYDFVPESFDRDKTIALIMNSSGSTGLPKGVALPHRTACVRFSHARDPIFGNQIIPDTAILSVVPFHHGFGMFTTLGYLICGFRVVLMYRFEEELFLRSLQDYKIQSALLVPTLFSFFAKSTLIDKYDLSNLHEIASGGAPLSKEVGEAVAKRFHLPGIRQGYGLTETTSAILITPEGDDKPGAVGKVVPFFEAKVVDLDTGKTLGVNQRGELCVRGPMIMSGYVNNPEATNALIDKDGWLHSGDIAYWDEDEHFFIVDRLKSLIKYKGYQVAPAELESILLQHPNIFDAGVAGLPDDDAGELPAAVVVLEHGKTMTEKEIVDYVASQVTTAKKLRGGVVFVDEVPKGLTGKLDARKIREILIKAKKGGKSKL
Focal adhesion kinase 1 (Homo sapiens), sequence (Q05397 whole entry, looked up): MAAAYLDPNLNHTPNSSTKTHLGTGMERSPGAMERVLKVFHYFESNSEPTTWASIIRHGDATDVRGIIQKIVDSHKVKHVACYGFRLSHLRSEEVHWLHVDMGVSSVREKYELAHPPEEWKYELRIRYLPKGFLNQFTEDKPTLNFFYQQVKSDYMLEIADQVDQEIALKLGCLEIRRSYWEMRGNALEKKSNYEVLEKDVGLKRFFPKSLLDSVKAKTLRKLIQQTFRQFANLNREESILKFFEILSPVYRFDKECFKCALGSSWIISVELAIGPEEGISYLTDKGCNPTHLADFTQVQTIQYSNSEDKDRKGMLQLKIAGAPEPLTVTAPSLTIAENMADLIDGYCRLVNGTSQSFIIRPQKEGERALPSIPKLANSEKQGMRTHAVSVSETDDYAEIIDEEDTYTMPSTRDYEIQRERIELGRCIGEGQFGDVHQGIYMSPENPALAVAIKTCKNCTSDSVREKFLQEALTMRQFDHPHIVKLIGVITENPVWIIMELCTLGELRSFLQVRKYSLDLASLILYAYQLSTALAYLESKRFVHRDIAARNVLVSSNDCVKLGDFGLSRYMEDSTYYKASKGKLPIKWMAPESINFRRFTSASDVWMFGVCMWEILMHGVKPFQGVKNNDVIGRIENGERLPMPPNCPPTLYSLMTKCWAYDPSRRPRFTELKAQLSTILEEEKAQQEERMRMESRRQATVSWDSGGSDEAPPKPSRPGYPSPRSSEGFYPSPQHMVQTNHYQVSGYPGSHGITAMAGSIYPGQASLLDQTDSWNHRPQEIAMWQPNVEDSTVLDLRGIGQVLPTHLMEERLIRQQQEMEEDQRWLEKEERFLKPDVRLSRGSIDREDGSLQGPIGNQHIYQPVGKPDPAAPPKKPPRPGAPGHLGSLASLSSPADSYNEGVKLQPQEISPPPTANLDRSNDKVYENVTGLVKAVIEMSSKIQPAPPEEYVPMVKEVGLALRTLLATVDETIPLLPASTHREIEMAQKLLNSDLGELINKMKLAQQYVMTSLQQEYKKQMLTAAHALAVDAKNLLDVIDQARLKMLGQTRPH

For `CCOC(=O)C[C@H]1[C@H](OC(=O)c2ccc(C(=O)c3ccccc3)cc2)[C@@H](NC(=O)c2ccc3ccccc3c2)c2cc(OCCCO)ccc2N1C(=O)Cc1ccc(OC)cc1`, the composite z-score was 0.638 in [1]; -0.0932 in [3]; -0.149 in assay [4]; 0.009 in assay [5]; 0.899 in [6]; 0.0147 in assay [7]. For the same compound, the composite z-score was 0.484 in assay [8]; -0.197 in assay [9]; 0.114 in [10]; 0.0204 in assay [11]; 0.542 in [12]; 0.222 in assay [13]. Moreover, the composite z-score in assay [14] came out at 0.424; in [15], 0.288; in assay [16], 0.115; in assay [18], 0.199; in assay [19], 0.398. The composite Z-score in assay [2] is -0.68 (inactive). The z-score in assay [17] was 0.826; in [20], 0.789 (inactive).

Regarding `[N-]=[N+]=NCc1ccccc1[C@@H]1OC(c2ccc(OCCCO)cc2)=N[C@]1(Cc1ccccc1)C(N)=O`, the composite z-score in assay [1] was found to be 0.979; in assay [3] it was 0.526; in assay [4], 0.0646; in [5], 0.783; in assay [6], 1.79; in assay [7] it was 0.222. Besides, the composite z-score in assay [8] is 1.3; in [9] it was -0.692; in assay [10], 1.16; in assay [11] it was 0.888; in [12] it was 1.25; in [13], 1.22. The composite z-score in assay [14] was determined as 1.06; in assay [15], 1.28; in assay [16] it was 0.0766; in assay [18] it was 0.186; in assay [19] it was 1.06. Besides, the composite Z-score in assay [2] was -0.791 (inactive). In addition, the z-score is 0.199 in assay [17] and -0.0322 (inactive) in assay [20].

With `CN(C)CCCC[C@@H]1NC(=O)[C@H]2C[C@@H](C(=O)NCCCCCCN)[C@@H](c3ccc(O)cc3)N2C1=O`, the composite z-score was found to be 0.887 in assay [1]; 0.665 in [3]; 0.419 in assay [4]; 0.35 in assay [5]; 1.48 in assay [6]; 1.09 in assay [7]. Also, the composite z-score in [8] amounted to 1.28; in assay [9] it was 1.04; in assay [10], 1.04; in assay [11] it was 2.07; in assay [12] it was 1.09; in assay [13], 0.333. For the same compound, the composite z-score is 0.977 in assay [14]; 1.41 in [15]; 1.82 in [16]; 1.67 in assay [18]; 1.03 in [19]. Further, the composite Z-score in assay [2] is 0.37 (inactive). In addition, the values for the z-score in [17] and in assay [20] were 0.462 and 0.498 (inactive), respectively.

For `O=C1C[C@@](C(=O)NCC(F)(F)F)(c2ccc([N+](=O)[O-])cc2)[C@@H](c2ccc(CO)cc2I)N1C1CCCCC1`, the composite z-score in assay [1] is 0.365; in assay [3], 0.03; in assay [4], -0.0394; in assay [5], 0.437; in [6] it was 2.22; in assay [7], -0.0164. For the same compound, the composite z-score in [8] was 1.23; in assay [9] it was 0.189; in [10], 0.676; in [11], 0.226; in assay [12] it was 1.25; in [13], 0.466. The composite z-score in assay [14] was 0.9; in assay [15] it was 1.05; in [16], 1.26; in assay [18] it was 0.394; in [19] it was 0.834. Besides, the composite Z-score in [2] was 0.004 (inactive). Further, the values for the z-score in assay [17] and in assay [20] were 1.8 and 0.59 (inactive), respectively.

As to `CCCC[C@@H]1C[C@H]1[C@@H](NC(=O)C(C)(C)C)c1ccc(C(F)(F)F)cc1`, the composite z-score is 0.315 in assay [1]; -0.222 in assay [3]; -0.0986 in [4]; 0.289 in assay [5]; 0.834 in assay [6]; 0.0265 in [7]. The composite z-score in assay [8] is -0.305; in assay [9], -2.05; in assay [10], -0.0101; in assay [11], 1.73; in assay [12], 0.779; in [13], 0.702. In addition, the composite z-score was -0.27 in [14]; -1.57 in assay [15]; -1.4 in assay [16]; -0.722 in assay [18]; -0.372 in [19]. Moreover, in [2], the composite Z-score is -0.414 (inactive). The z-score in [17] is -1.08; in assay [20], -3.32 (inactive).

Consider `O=C1NC(=O)C2C1C=CC(C(O)c1cccs1)N2Nc1ccc(Cl)cc1Cl` (stereo not given), for which the composite z-score was 0.165 in [1]; 0.267 in assay [3]; 0.181 in assay [4]; 0.723 in assay [5]; 1.03 in assay [6]; 0.293 in assay [7]. Besides, the composite z-score in [8] is -0.374; in assay [9], -0.352; in [10] it was -0.376; in assay [11], 0.541; in [12], -0.443; in [13] it was -0.0686. The composite z-score in [14] is -0.868; in assay [15] it was -0.222; in assay [16], -0.534; in [18] it was -0.245; in [19] it was 0.22. Also, the composite Z-score in assay [2] was -0.196 (inactive). For the same compound, the z-score was -0.384 in assay [17] and -1.64 (inactive) in assay [20].

On to `O[C@@H](Cc1ccccc1)[C@H]1C2C=CCCC=C2CN1Cc1cccc(Cl)c1` (stereo not given in full), for which the composite z-score in assay [1] turned out to be 0.478; in [3], 0.361; in [4], 0.0018; in assay [5], 0.385; in assay [6] it was 0.822; in assay [7], 0.536. Besides, the composite z-score in assay [8] came to 1.31; in [9], 0.595; in assay [10], 0.609; in assay [11], 1.21; in [12], 1.14; in assay [13] it was 0.184. Moreover, the composite z-score in assay [14] was found to be 0.675; in [15] it was 1.24; in assay [16], 0.688; in assay [18] it was 1.41; in assay [19], 0.593. Further, the composite Z-score in assay [2] is 0.0338 (inactive). In addition, the z-score is 0.182 in [17] and -1.89 (inactive) in assay [20].

As to `C#C[C@H](O[Si](C#Cc1ccc(Oc2ccccc2)cc1)(C(C)C)C(C)C)c1ccccc1`, the composite z-score is 0.687 in assay [1]; 0.0122 in assay [3]; -0.0057 in assay [4]; 0.695 in assay [5]; 0.45 in assay [6]; 0.484 in [7]. For the same compound, the composite z-score is 0.99 in assay [8]; 0.662 in [9]; 0.971 in [10]; -0.179 in assay [11]; 0.679 in assay [12]; -0.6 in [13]. Moreover, the composite z-score was found to be 0.385 in assay [14]; 0.101 in assay [15]; 0.137 in [16]; 0.104 in assay [18]; 0.0936 in [19]. Besides, the composite Z-score in assay [2] was 0.29 (inactive). Moreover, the z-score is -1.83 in [17] and 0.0848 (inactive) in assay [20].

The record behind these values is PubChem BioAssay.
